Screens as filed in PubChem BioAssay.
Compounds with a hit are over-represented: about 0.91% of the library has one in this group of screens.
Prostate diff: promotes differentiation of LNCaP prostate cells; flow cytometry side scatter, 4 d; side scatter shift, % at 10 µM; AID 795; 24,000 tested, 0.56% active;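 active means side scatter shift above 30%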;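 further: androgen-responsive LNCaP prostate cancer cells in charcoal-stripped serum medium; percent of cells past a gate set so DMSO wells show 10% shift; higher shift means more granular cells and more differentiation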
S aureus QS inh: inhibitors of bacterial quorum sensing in S. aureus; S. aureus RN6390 RNAIII-GFP reporter, AIP-induced, flow cytometry 3 h; inhibition, % at 2 µM; 24,000 tested, 0.3% active; AID 527;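 active means share of bacteria positive for the green fluorescent reporter and its mean brightness both inhibited by 50% or more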;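 further: 0% = AIP-stimulated control and 100% = unstimulated bacteria without AIP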
An asterisk follows results filed as active; nt = no result shown.

SMILES	Prostate diff	S aureus QS inh
Cn1c(=O)c2c3c(sc2n2c(SCc4ccccc4)nnc12)CCCC3	3	64*
O=C(NCc1ccccc1)c1cnc2n(c1=O)CCS2	10	-3
Cc1ccccc1-n1c(=O)cc(N2CCC3(CC2)OCCO3)[nH]c1=O	4	5
Cc1ccc(S(=O)(=O)N2CCC(C(=O)N3CCC(C(=O)NCC4CCCO4)CC3)CC2)cc1 (stereo not drawn)	15	-3
COc1ccccc1N1CCN(c2nc3ccccc3nc2C(C#N)C(=O)OC(C)C)CC1 (stereo not drawn)	30*	-8
S=c1[nH]nc(-c2cccc(Br)c2)o1	9	-2
COc1ccccc1NC(=O)c1nc[nH]c1C(=O)Nc1ccccc1OC	35*	1
COC(=O)c1ccc(NC(=O)C2C3C=CC(O3)C2C(=O)O)cc1 (stereo not drawn)	7	0
CCOc1cc2[nH]c(=O)n(CCCCC(=O)N3CCCCCC3)c(=O)c2cc1OCC	8	5
Cc1ccc(-c2noc(CCC(=O)NCCCN3CCN(c4ccc(F)cc4)CC3)n2)cc1	38*	-2
CC1CCN(CCNC(=O)c2ccc3c(=O)n(CCc4ccccc4)c(=O)[nH]c3c2)CC1	5	3
Cc1ccc(-n2nc(C(=O)N3CCN(C)CC3)c3c4ccccc4n(C)c3c2=O)cc1	10	-2
CC(C)Cc1cc(C(=O)Nc2sc3c(c2C#N)CCCC3)no1	12	55*
CC12CC(NC(=O)N1c1cccc(C(=O)N3CCN(c4ccccn4)CC3)c1)c1ccccc1O2 (stereo not drawn)	4	1
CCn1c(=O)cc(OCC(=O)N2CCc3ccccc32)c2ccccc21	15	0
CCOC(=O)C1CCCN(c2nc3ccccc3nc2C(C#N)C(=O)NCc2ccccc2)C1 (stereo not drawn)	16	0
COc1ccc(-c2nc(C#N)c(NCCCN3CCOCC3)o2)cc1	5	3
O=C(O)C1CCCCC1C(=O)NCCc1ccccc1 (stereo not drawn)	10	0
COc1cccc(-c2nn(C)c3sc(C(=O)Nc4ccc5c(c4)OCCO5)cc23)c1	24	82*
Cc1ccc(CC2C(=O)N(c3ncccn3)C(=O)C2C)cc1 (stereo not drawn)	5	-1
COc1cccc(OCC(=O)Nc2c(C(=O)Nc3ccc(OC)cc3OC)oc3ccccc23)c1	36*	2
COC(=O)C1C(=O)C2=C(CC1C)NC(C)=C(C(=O)OCCOc1ccccc1)C2c1ccc(C)o1 (stereo not drawn)	10	-8
CCN(CC)CCNC(=O)c1cc2c(-c3ccc(Cl)cc3)nn(C)c2s1	40*	-1
